Laboratory results as given in PubChem BioAssay (NCATS).
Inconclusive results are not listed. The source made the active and inactive calls. Unless noted, calls follow the shape of the dose curve; as a rule, active = well fitted curve in the direction sought with a large enough effect; inconclusive = small, poorly fitted or top-dose-only effect, or another doubt; inactive = no such curve, though single readings can be large; an effect the other way counts as inactive or inconclusive.

Tests used:
[1] = target: Single-stranded DNA cytosine deaminase (Homo sapiens) (UniProt Q9GZX7); assay: Validation qHTS assay for inhibitors of Activation Induced Cytidine Deaminase (AID): AID signal (AID 1347429); also: % is scaled to controls: 0 for no effect and ±100 for the full control effect
Chain of Single-stranded DNA cytosine deaminase (Homo sapiens) (Q9GZX7 whole entry, looked up): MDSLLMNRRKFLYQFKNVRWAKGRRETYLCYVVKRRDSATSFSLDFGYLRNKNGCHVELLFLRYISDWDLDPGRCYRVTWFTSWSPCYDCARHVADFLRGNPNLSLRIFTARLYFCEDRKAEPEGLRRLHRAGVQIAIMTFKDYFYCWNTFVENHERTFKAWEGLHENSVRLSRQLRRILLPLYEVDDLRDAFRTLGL
Summary of the method: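 Compounds (final up to 114 uM) preincubated with AID plus UDG; 250 nM DJC20/DJC23 substrate mix (4x stock) added, 4 hr at room temperature, then NaOH, 30 min. Read 1 fluorescence at 540 nm excitation, 590 nm emission.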

[2] = Primary qHTS for inhibitors of La Crosse Virus (LACV) - induced cell death in SH-SY5Y cells (AID 1508616);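 also: top concentration of the series differs between compounds; 0% = infected DMSO wells and 100% = uninfected DMSO wells; higher means more rescue of cells from virus-induced death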
Summary of the method: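 Rescue of virus-induced death was read as ATPLite luminescence after 6 days at 37C, scaled between DMSO wells with LACV and without virus. Cells were SH-SY5Y, 6000/well, infected at 0.01 MOI after compound addition.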

[3] = target: Papain (Carica papaya) (UniProt P00784); assay: Primary qHTS assay for inhibitors of the protease papain (AID 1645873);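 also: papain turnover of Z-FR-AMC read as the AMC fluorescence gain over 10 min; series mostly up to about 50 µM; % is scaled to controls: 0 for no effect and ±100 for the full control effect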
Chain of Papain (Carica papaya) (P00784 whole entry, looked up): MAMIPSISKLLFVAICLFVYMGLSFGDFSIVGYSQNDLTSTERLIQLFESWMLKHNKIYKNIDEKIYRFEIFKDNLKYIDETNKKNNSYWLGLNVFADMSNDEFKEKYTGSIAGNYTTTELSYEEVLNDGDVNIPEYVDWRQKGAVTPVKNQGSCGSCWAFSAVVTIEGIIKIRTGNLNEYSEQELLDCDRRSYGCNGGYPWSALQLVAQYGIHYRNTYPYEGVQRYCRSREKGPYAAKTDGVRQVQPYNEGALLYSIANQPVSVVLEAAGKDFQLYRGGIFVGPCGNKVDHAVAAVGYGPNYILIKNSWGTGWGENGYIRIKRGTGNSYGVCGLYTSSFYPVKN

[4] = target: Calcium and integrin-binding protein 1 (Homo sapiens) (UniProt Q99828); assay: Validation qHTS for Identification of Calcium Integrin Binding protein 1 (CIB1) Competitor (AID 1508618); also: % is scaled to controls: 0 for no effect and ±100 for the full control effect
Chain of Calcium and integrin-binding protein 1 (Homo sapiens) (Q99828 whole entry, looked up): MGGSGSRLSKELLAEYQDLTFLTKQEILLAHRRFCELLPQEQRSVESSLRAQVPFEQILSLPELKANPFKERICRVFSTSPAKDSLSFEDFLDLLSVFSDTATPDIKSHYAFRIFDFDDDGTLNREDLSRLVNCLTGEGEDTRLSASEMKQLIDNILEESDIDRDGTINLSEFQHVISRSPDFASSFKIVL
Summary of the method: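 CIB1-GST (1 uM final) incubated 15 min at room temperature with compounds (up to 114 uM), then FITC-labelled alphaIIb peptide (100 nM) added. FP read (Ex 480/Em 540) after 15 min, pH 7.4 buffer containing 5 mM CaCl2.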

[5] = Counterscreen qHTS for small molecule stabilizers of the endoplasmic reticulum resident proteome: GLuc-NoTag assay (AID 1508627);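 also: series mostly up to about 76 µM; 0% = thapsigargin alone and -100% = DMSO vehicle control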
Summary of the method: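 Counterscreen line: SH-SY5Y-GLuc-NoTag. Seed, 5 h; compound, 19 h; thapsigargin 100 nM, 4 h; 37C/5% CO2. Readout: secreted GLuc luminescence, coelenterazine 0.07x final, no lysis.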

[6] = Confirmatory qHTS for small molecule stabilizers of the endoplasmic reticulum resident proteome: Secreted ER Calcium Modulated Protein (SERCaMP) assay (AID 1508628); also: series mostly up to about 76 µM; % is scaled to controls: 0 for no effect and ±100 for the full control effect; nearly all actives have a fitted effect of over 40% in size
Summary of the method: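 Reporter secretion upon ER calcium depletion (100 nM thapsigargin, 4 h, 37C) is measured as medium luminescence with coelenterazine, after 16 h compound pretreatment of SH-SY5Y-GLuc-SERCaMP cells; primary at three concentrations up to 38.3 uM, follow-up at 11 (up to 76.6 uM).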

[7] = Cell Viability qHTS for small molecule stabilizers of the endoplasmic reticulum resident proteome (AID 1508629); conditions: cell viability counter-screen, 100 nM thapsigargin for final 4 h;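 also: human SH-SY5Y neuroblastoma cells carrying the GLuc-SERCaMP reporter; compound exposure about 46 h in total before the viability read; % is scaled to controls: 0 for no effect and ±100 for the full control effect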
[8] = Primary qHTS for small molecule stabilizers of the endoplasmic reticulum resident proteome: Secreted ER Calcium Modulated Protein (SERCaMP) assay (AID 1508630); also: % is scaled to controls: 0 for no effect and ±100 for the full control effect
Summary of the method: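 The SH-SY5Y reporter protocol was run at 3 concentrations up to 38.3 uM (primary) or 11 concentrations (follow-up): 16 h compound, 100 nM thapsigargin for 4 h, then extracellular luciferase luminescence.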

[9] = target: Calcium and integrin-binding protein 1 (Homo sapiens) (UniProt Q99828); assay: Primary qHTS for Identification of Calcium Integrin Binding Protein 1 (CIB1) Competitor (AID 1508620)
Summary of the method: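 Fluorescence polarization competition: GST-tagged CIB1 (1 uM final) preincubated with compound 15 min at room temperature, then FITC-labelled alphaIIb peptide (100 nM final) added. After 15 min at room temperature, polarization read at Ex 480/Em 540.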

[10] = A High-Content qHTS Against Drug Library for the Identification of Small Molecules that Inhibit DYT1 Early Onset Primary Dystonia-Associated Cell Pathology (AID 1645839; calls by dose curve; also: series mostly up to about 46 µM)
Summary of the method: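 Cells were seeded and left for 24 h, then dosed with compound alongside tetracycline induction of mutant EGFP-TorsinA. They were incubated for 48 h, fixed in 4% paraformaldehyde, permeabilized and imaged for mislocalization (%pathology) and cell count.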

[11] = target: Cytochrome P450 2D6 (Homo sapiens) (UniProt P10635); assay: Cytochrome P450 family 2 subfamily D member 6 (CYP2D6) small molecule antagonists: luciferase biochemical (cell-free) qHTS assay (AID 1645840; active = well fitted curve in the direction sought with a large enough effect in the repeat runs; an effect the other way counts as inactive or inconclusive; also: series mostly up to about 57 µM; % is scaled to controls: 0 for no effect and ±100 for the full control effect; nearly all actives have a fitted effect of over 55% in size)
Chain of Cytochrome P450 2D6 (Homo sapiens) (P10635 whole entry, looked up): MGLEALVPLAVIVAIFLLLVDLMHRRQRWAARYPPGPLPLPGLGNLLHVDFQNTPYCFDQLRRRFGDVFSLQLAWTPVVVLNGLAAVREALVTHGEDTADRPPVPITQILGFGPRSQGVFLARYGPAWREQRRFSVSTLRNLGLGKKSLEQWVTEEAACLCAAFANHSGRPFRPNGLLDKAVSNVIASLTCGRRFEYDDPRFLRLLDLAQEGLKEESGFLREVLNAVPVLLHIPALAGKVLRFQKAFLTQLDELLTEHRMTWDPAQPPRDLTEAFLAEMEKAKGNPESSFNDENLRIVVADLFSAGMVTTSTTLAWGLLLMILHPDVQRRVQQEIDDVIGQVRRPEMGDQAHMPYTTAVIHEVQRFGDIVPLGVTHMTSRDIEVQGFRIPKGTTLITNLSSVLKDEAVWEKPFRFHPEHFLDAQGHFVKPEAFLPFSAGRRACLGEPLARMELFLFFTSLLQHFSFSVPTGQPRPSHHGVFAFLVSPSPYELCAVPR
Summary of the method: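 P450-Glo CYP2D6 system: proluciferin substrate converted by enzyme to luciferin, read by luminescence proportional to activity. Enzyme-substrate mix with compound 10 min at room temperature, then NADPH regeneration 1 h before detection reagent.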

[12] = target: Cytochrome P450 3A4 (Homo sapiens) (UniProt P08684); assay: Cytochrome P450 family 3 subfamily A member 4 (CYP3A4) small molecule antagonists: luciferase qHTS assay (AID 1645841; active = well fitted curve in the direction sought with a large enough effect in the repeat runs; an effect the other way counts as inactive or inconclusive; also: nearly all actives have a fitted effect of over 45% in size)
Chain of Cytochrome P450 3A4 (Homo sapiens) (P08684 whole entry, looked up): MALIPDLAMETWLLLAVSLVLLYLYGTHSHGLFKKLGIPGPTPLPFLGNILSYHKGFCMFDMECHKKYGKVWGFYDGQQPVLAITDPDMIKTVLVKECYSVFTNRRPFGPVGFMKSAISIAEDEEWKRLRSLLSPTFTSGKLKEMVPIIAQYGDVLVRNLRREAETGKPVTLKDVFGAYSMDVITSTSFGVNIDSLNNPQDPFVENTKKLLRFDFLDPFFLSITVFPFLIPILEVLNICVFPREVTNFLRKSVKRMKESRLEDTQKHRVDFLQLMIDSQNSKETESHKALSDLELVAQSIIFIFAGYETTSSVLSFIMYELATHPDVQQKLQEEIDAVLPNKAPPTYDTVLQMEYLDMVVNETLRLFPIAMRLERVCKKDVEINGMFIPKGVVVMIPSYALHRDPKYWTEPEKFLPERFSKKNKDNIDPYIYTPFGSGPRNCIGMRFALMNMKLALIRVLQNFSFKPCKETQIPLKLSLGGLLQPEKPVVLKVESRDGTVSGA
Summary of the method: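 P450-Glo CYP3A4 enzyme with proluciferin substrate preincubated 10 min with compound at room temperature, then NADPH regeneration 1 h. Luciferin detection reagent added for 20 min; luminescence recorded. Ketoconazole positive control.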

[13] = target: Cytochrome P450 2C9 (Homo sapiens) (UniProt P11712); assay: Cytochrome P450 family 2 subfamily C member 9 (CYP2C9) small molecule antagonists: luciferase biochemical (cell-free) qHTS assay (AID 1645842; active = well fitted curve in the direction sought with a large enough effect in the repeat runs; an effect the other way counts as inactive or inconclusive; also: series mostly up to about 57 µM; % is scaled to controls: 0 for no effect and ±100 for the full control effect; nearly all actives have a fitted effect of over 55% in size)
Chain of Cytochrome P450 2C9 (Homo sapiens) (P11712 whole entry, looked up): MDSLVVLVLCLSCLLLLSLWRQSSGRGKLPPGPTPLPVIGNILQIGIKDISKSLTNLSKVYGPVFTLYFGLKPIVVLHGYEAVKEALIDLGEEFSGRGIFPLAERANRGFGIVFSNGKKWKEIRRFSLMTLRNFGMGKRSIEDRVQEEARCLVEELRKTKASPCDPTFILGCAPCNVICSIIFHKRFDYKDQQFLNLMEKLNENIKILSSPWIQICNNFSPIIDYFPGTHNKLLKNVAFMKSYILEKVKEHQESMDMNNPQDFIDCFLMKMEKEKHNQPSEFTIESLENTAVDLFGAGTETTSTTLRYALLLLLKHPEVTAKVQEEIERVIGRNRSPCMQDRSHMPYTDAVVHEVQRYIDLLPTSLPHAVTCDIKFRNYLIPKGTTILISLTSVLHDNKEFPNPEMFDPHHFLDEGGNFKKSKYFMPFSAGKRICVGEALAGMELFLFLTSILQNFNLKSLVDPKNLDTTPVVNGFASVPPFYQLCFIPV
Summary of the method: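 P450-Glo CYP2C9 system: proluciferin substrate with enzyme in mix containing 0.4% BSA, 10 min at room temperature, then NADPH regeneration solution added and incubated 1 h at 37C. Detection reagent stopped reaction; luminescence read after 20 min as RLU.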

[14] = Primary qHTS for inhibitors of nuclear receptor binding SET domain protein 2 (NSD2) in an isogenic RCH-ACV NSD2 p.E1099K mutant (9B) (AID 1645876); also: % is scaled to controls: 0 for no effect and ±100 for the full control effect; nearly all actives have a fitted effect of over 70% in size
[15] = Primary qHTS for inhibitors of nuclear receptor binding SET domain protein 2 (NSD2) in an RCH-ACV wild type WT cells (2C) (AID 1645877); also: % is scaled to controls: 0 for no effect and ±100 for the full control effect; nearly all actives have a fitted effect of over 70% in size

COc1cccc(C(=O)NCCN2CCN(c3ccc(Cl)cc3)CC2)c1
inactive: Potency [1] | Potency [2] | Potency [3]

CCCN(CC1CC1)c1nc(C)nc(Nc2c(Cl)cc(Cl)cc2Cl)c1Cl
inactive: Potency [1] | outcome [4] | Potency [5] | Potency [6] | max response [7] 17.8% | Potency [8] | Potency [3]

CN(C)c1nc(N)c(C(=O)N=C(N)N)nc1Cl
inactive: Potency [1] | Potency [8] | Potency [3]

O=[N+]([O-])c1ccc2c(c1)S(=O)(=O)C=C2
inactive: Potency [1] | Potency [8]

CCC1C(=O)OCC1Cc1cncn1C (stereo unspecified)
inactive: Potency [2] | outcome [4] | Potency [9] | Potency [8] | Potency [10] | Potency [11] | outcome [12] | Potency [13] | Potency [3] | Potency [14] | Potency [15]

O=P(O)(O)C(Cl)(Cl)P(=O)(O)O
inactive: Potency [2] | outcome [4] | Potency [8] | Potency [3]

CN(C)CCCO[C@@H]1[C@H]2OC(C)(C)O[C@H]2O[C@@H]1[C@H](O)CO
inactive: Potency [1] | Potency [8]

CCCCC#Cc1nc(NC)c2ncn([C@@H]3O[C@H](CO)[C@@H](O)[C@H]3O)c2n1
inactive: Potency [1] | Potency [8] | Potency [3]

Nc1nc(Cl)nc2c1ncn2[C@@H]1O[C@H](CO)[C@@H](O)[C@H]1O
inactive: Potency [1] | Potency [8] | Potency [3]

COc1ccc2c(c1)CCC1C2CC[C@@]2(C)C1CC[C@@H]2NCCCCCCN1C(=O)CCC1=O (stereo partly specified)
inactive: Potency [1] | Potency [8] | Potency [3]
